In PubChem BioAssay AID1851 (National Center for Advancing Translational Sciences (NCATS), 2009):
Values joined by “and” are separate entries in the source; they are usually repeats but may differ in a detail not shown here. Identical values can stand only once. Out of some 16,000 compounds screened, about 5,100 (32%) were called active. Roughly 25% stayed inconclusive and do not appear here. This is one part of the list. A number with no mark means an inactive call. Calls come from the whole dose curve; as a rule, active = well fitted curve in the direction sought with a large enough effect; inconclusive = small, poorly fitted or top-dose-only effect, or effect the other way; inactive = no such curve, though single readings can be large or run the other way.

What follows are molecules tested against Cytochrome P450 3A4 (Homo sapiens) (UniProt P08684) (assay: Cytochrome panel assay with activity outcomes). Settings: recombinant CYP, pro-luciferin dealkylation, luminescence, p450-cyp3a4; series mostly up to 57.1 µM; activity, negative = inhibition: at the top concentration.
% is set by controls: 0 for no effect and ±100 for the full control effect.

Cytochrome P450 3A4 (Homo sapiens), sequence (P08684 whole entry, looked up): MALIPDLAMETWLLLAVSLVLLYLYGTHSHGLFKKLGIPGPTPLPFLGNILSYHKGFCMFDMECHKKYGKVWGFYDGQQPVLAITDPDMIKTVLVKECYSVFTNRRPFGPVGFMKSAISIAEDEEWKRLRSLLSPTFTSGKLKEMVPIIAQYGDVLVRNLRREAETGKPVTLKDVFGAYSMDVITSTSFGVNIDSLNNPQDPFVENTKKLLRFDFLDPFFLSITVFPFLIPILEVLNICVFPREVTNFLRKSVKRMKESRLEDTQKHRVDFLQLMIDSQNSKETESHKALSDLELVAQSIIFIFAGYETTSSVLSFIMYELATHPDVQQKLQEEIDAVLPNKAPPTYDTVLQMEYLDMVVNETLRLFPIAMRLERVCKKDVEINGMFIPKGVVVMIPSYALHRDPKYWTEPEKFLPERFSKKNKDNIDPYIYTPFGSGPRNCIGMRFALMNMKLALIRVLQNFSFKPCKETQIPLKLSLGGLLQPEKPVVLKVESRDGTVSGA

Compound | AC50 | activity, negative = inhibition
O=C1Nc2ccccc2C1=Nc1ccc(S(=O)(=O)Nc2nccs2)cc1 | – | -1.93% [at 11.4 µM]
COc1ccc(Oc2ncc3nc(C)c(=O)n(-c4ccc(OC)cc4)c3n2)cc1 | 3.98 µM (active) | –
O=C(c1ccc(Cl)c(Cl)c1)c1cc(-c2ccccn2)c(N2CCOCC2)s1 | 14.1 µM (active) | –
COc1ccc(C2=NOC(C(=O)NCc3ccco3)C2)cc1OC (configuration not stated) | – | -25.1% (inactive)
CCNc1nc(NCC)nc(ON=C(C)C)n1 | – | -10.1% (inactive)
CCCS(=O)(=O)N1CCCC(C(=O)NCCCN2CCN(c3cccc(Cl)c3)CC2)C1 (configuration not stated) | – | -22.1% (inactive)
NC(=O)C(=O)O | – | 6.86% (inactive)
COc1ccc(C(=O)[C@H](Br)[C@H](Br)C(=O)O)cc1 | – | 3.56% [at 11.4 µM]
C[N+](C)(C)CCN(Cc1ccc(Cl)cc1)c1ccccn1 | – | 15.1% (inactive)
O=C(C(Cc1ccccc1)N1C(=O)C2C3CCC(C3)C2C1=O)N1CCCCC1 (configuration not stated) | 12.6 µM (active) | –
O=C(N/N=C/c1cccc([N+](=O)[O-])c1)c1cc2c(ccc3ccccc32)o1 | – | -7.91% [at 2.29 µM]
Nc1ccc(S(=O)(=O)NC(=O)c2ccccc2)cc1 | – | -6.82% [at 25.6 µM]
CCOC(=O)COc1c(OC)cc(Cl)cc1C1Nc2ccccc2C(=O)N1c1cccc(C)c1 (configuration not stated) | 3.98 µM (active) | –
C[C@H]1[C@H](C)OC(=O)C[C@H](O)C[C@H](O)C[C@H](O)CC[C@H](O)[C@H](O)CC(=O)C[C@H](O)[C@H](C(=O)O)[C@H](O)C[C@H](O[C@@H]2O[C@@H](C)[C@H](O)[C@@H](N)[C@@H]2O)C=CC=CC=CC=CCCC=CC=C[C@@](C)(O)[C@H]1O | – | 7.28% [at 11.4 µM]
CCC(CC)C(=O)Nc1c2cnn(-c3ccccc3)c2nc(=O)n1-c1ccccc1 | – | -11.9% (inactive)
CCOC(=O)CCN1C(=O)[C@H]2[C@H]3[C@H](O)[C@H](O)C/C(=N/OC/C=C(\C)CCC=C(C)C)[C@@H]3CC[C@@H]2C1=O | – | -25.9% [at 11.4 µM]
COc1ccc2c(c1)-c1ccccc1S(=O)(=O)N2C | – | -20.4% (inactive)
CCSC[C@@H](N)C(=O)O | – | -3.53% [at 11.4 µM]
CCOC(=O)N1CCC(NC(=O)CS(=O)(=O)Cc2nc(-c3cccc(OC)c3)oc2C)CC1 | 7.08 µM (active) | –
O=P(O)(O)O[C@@H]1O[C@H](CO)[C@@H](O)[C@H](O)[C@@H]1O | – | -3.16% [at 11.4 µM]
CCCc1cc2c(cc1NC(=O)c1ccccc1C)OCO2 | 2.51 µM (active) | –

Compound | AC50 | activity, negative = inhibition
CCOC(=O)Cn1c(CN(Cc2ccccc2)Cc2ccccc2)nc2c1c(=O)[nH]c(=O)n2C | 25.1 µM (active) | –
COc1ccc2oc(-c3ccc(C)c(NC(=O)c4ccc(N5CCOCC5)c([N+](=O)[O-])c4)c3)nc2c1 | 6.31 µM (active) | –
Cc1nn2c3c(cnc2c1-c1ccccc1)C(=O)CC(c1ccccc1)C3 (configuration not stated) | – | -7.16% (inactive)
COc1ccc(CN2CCN(C(=O)CC(C)C)CC2)c(OC)c1OC | inactive | –
CO[C@@H]1COC(=O)[C@H](Cc2ccccc2)NC(=O)C/C=C\[C@@H](C)[C@H](OC)COC(=O)[C@@H](C)NC(=O)C/C=C\[C@H]1C | – | -25.2% [at 11.4 µM] and -29.9% [at 11.4 µM]
CC(C(=O)Nc1cccnc1)N1C(=O)C2C3C=CC(C3)C2C1=O (configuration not stated) | 12.6 µM (active) | –
CS(=O)(=O)N1CCC2(CC1)CN(c1cccc(-c3ccccc3)c1)C2 | – | -29.8% (inactive)
CCN(CC)CCNC(=O)C(C)c1nn(C)c(=O)c2ccccc12 (configuration not stated) | – | -0.681% [at 2.29 µM]
CC(=O)OC[C@@H]1O[C@@H](O/N=C2/C[C@@H](O)[C@@H](O)[C@@H]3[C@@H]4C(=O)N(C5CCCCC5)C(=O)[C@H]4CC[C@H]23)[C@H](OC(C)=O)[C@H](OC(C)=O)[C@@H]1OC(C)=O | – | -4% [at 11.4 µM]
c1cncc(-c2nnc3n2C2(CCCCC2)Cc2ccccc2-3)c1 | 1 µM (active) | –
COC(=O)c1sccc1NC(=O)CSc1cc(Cl)ccc1Cl | 22.4 µM (active) | –
O=[N+]([O-])c1ccc(Nc2nc(N/N=C\c3ccc4c(c3)OCO4)nc(N3CCCCC3)n2)cc1 | 1.26 µM (active) | –
CCCNC(=S)Nc1ccc(Br)cc1 | inactive | –
Cc1sc(NC(=O)c2ccco2)c(C(c2cccnc2)N2CCCC2)c1C (configuration not stated) | 1.58 µM (active) | –
COCCNc1nc(-c2cccc(OC)c2)nc2ccccc12 | 5.01 µM (active) | –
Cc1nc2c(O)cccc2c(=O)[nH]1 | – | -15.4% (inactive)
N#C/C(=C\c1cc(Cl)cc(Cl)c1O)C(=O)NC1CCCCC1 | 15.8 µM (active) | –
CC(C)CN1CCC2(CC1)CCN(S(=O)(=O)c1ccccc1)CC2 | – | -5.33% (inactive)
COc1ccccc1-c1ccc2ncnc(NCCNC(C)=O)c2c1 | 20 µM (active) | –
Cc1nn(C)cc1C(=O)NNC(=S)Nc1ccccc1 | – | 3.36% [at 2.29 µM]
Clc1cnccn1 | – | 1.91% [at 25.6 µM]
